This is part of a sample that, as a whole, favours compounds with a hit. Of some 83,000 tested, about 20% had one in any assay.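 48-hour exposure, single concentration, 96-well plates; percent growth endpoint where 0 means no net growth. Active: below 10.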 Calls of active or inactive are those of the source.
Assays:
Assay in all cases: NCI-60 one-dose screen, 48 h (100 = growth as untreated, 0 = no growth, -100 = all killed)
[1] = system: HCT-15 colon; conditions: 10 µM unless noted
[2] = system: HT29 colon; conditions: 10 µM unless noted
[3] = system: SNB-75 CNS; conditions: 10 µM unless noted
[4] = system: SNB-19 CNS; conditions: 10 µM unless noted
[5] = system: U251 CNS; conditions: 10 µM unless noted
[6] = system: PC-3 prostate; conditions: 10 µM unless noted
[7] = system: SK-MEL-5 melanoma; conditions: 10 µM unless noted
[8] = system: UACC-62 melanoma; conditions: 10 µM unless noted
[9] = system: LOX IMVI melanoma; conditions: 10 µM unless noted
[10] = system: SK-MEL-28 melanoma; conditions: 10 µM unless noted
[11] = system: SK-MEL-2 melanoma; conditions: 10 µM unless noted
[12] = system: EKVX NSCLC; conditions: 10 µM unless noted
[13] = system: SN12C renal; conditions: 10 µM unless noted
[14] = system: UO-31 renal; conditions: 10 µM unless noted
[15] = system: ACHN renal; conditions: 10 µM unless noted
[16] = system: CAKI-1 renal; conditions: 10 µM
[17] = system: A498 renal; conditions: 10 µM unless noted
[18] = system: CCRF-CEM leukemia; conditions: 10 µM unless noted
[19] = system: MOLT-4 leukemia; conditions: 10 µM unless noted

Measured: growth

COc1ccc(CCNC=O)cc1OC
inactive: [1] 103% | [2] 114% | [3] 80.7% | [4] 92.4% | [5] 110% | [6] 100% | [7] 95.5% | [8] 103% | [9] 98.1% | [10] 106% | [11] 105% | [12] 105% | [13] 97.4% | [14] 82.3% | [15] 101% | [16] 100% | [17] 102% | [18] 105% | [19] 100%

O=C1OC(N(Cc2ccc(Cl)cc2)c2ccccc2)c2ccccc21 (stereo not given)
inactive: [1] 104% | [2] 87.4% | [3] 115% | [4] 96.7% | [5] 100% | [6] 98.2% | [7] 101% | [8] 93.9% | [9] 98.9% | [10] 111% | [11] 94.4% | [12] 102% | [13] 94.6% | [14] 94.5% | [15] 108% | [16] 103% | [17] 90.1% | [18] 92.2% | [19] 81.9%

CCC1(C(N)=O)CC2C=CC1CC2 (stereo not given)
inactive: [1] 109% | [2] 106% | [3] 95.9% | [4] 90.2% | [5] 110% | [6] 103% | [7] 98.7% | [8] 104% | [9] 96.2% | [10] 125% | [11] 124% | [12] 115% | [13] 118% | [14] 90.8% | [15] 107% | [16] 96.6% | [17] 95.7% | [18] 127% | [19] 111%

O=C(Nc1ccc(-n2ccc3c(NC(=O)c4ccccc4)nccc32)cc1)Nc1cccc(C(F)(F)F)c1
inactive: [1] 19.7% | [3] 74.3% | [4] 65.8% | [5] 32.3% | [6] 13.6% | [7] 53.6% | [8] 78.6% | [9] 26.6% | [10] 60.3% | [11] 71.9% | [12] 65.5% | [13] 79.2% | [14] 78% | [15] 62.2% | [16] 68.6% | [17] 80.7% | [18] 13.8% | [19] 35.9%
active: [2] -0.934%

Cc1ccc2nc(-c3ccc(-n4on4-c4ccc(/C=C/c5ccc(-n6on6-c6ccc(-c7nc8ccc(C)cc8s7)cc6)cc5S(=O)(=O)O)c(S(=O)(=O)O)c4)cc3)sc2c1
inactive: [1] 109% | [2] 113% | [3] 107% | [4] 117% | [5] 115% | [6] 98% | [7] 107% | [8] 105% | [9] 97% | [10] 107% | [11] 112% | [12] 112% | [13] 105% | [14] 90.4% | [15] 105% | [16] 106% | [17] 112% | [18] 100% | [19] 93.9%

O=C(NCCNc1nccc(-c2c(-c3cccc(O)c3)nc3sccn23)n1)c1ccc(N2CCOCC2)c(C(F)(F)F)c1
active: [8] 5.88%
inactive: [1] 80.1% | [2] 68.6% | [3] 58% | [4] 107% | [5] 82% | [6] 56.6% | [7] 40% | [9] 42.2% | [10] 42.8% | [11] 66.7% | [12] 74% | [13] 76% | [14] 61.3% | [15] 60.8% | [16] 66.9% | [17] 47.8% | [18] 56.9% | [19] 57%

c1ccc(CNCCN(CCNCc2ccccn2)Cc2ccc3ccccc3c2)nc1
inactive: [3] 21.2% | [4] 18.3% | [12] 15.4%
active: [1] 1.52% | [2] 6.31% | [5] 3.09% | [6] -0.81% | [7] -43.1% | [8] -23.4% | [9] 0.713% | [10] 5% | [11] 9.46% | [13] 7.67% | [14] -79.8% | [15] -27.9% | [16] -81.8% | [17] -17.5% | [18] 6.8% | [19] -24.3%

CCn1c(SCC(=O)c2ccc(Br)cc2)nnc1-c1cc2c([nH]c3ccccc32)c(-c2cccc(O)c2)n1
inactive: [1] 56.2% | [2] 91.6% | [3] 60.9% | [4] 98.9% | [5] 58.5% | [6] 68.6% | [7] 52.7% | [8] 89.6% | [9] 48.2% | [10] 73.7% | [11] 69.9% | [12] 67.2% | [13] 96.5% | [14] 70.4% | [15] 60.5% | [16] 83.7% | [17] 73.5% | [18] 78.5%

CC1OC(n2c3ccccc3c3c4c(c5c6ccccc6[nH]c5c32)C(=O)N(CCN[C@@H]2CCC[C@H]2N)C4=O)CC(O)C1O (stereo not given in full)
inactive: [1] 70.2% | [3] 12.5% | [4] 14.8% | [8] 17.9% | [10] 45.3% | [11] 47.1% | [12] 23.3% | [13] 13.7% | [14] 63.3% | [15] 25% | [16] 78.6% | [17] 48.3% | [18] 13.2%
active: [2] 0.0923% | [5] 7.39% | [6] 9.72% | [7] -48.6% | [9] 0.411% | [19] 2.71%

Cc1cc(O[C@@H]2O[C@@H](C)[C@H](O)[C@@H](O)[C@H]2O)c2c3c(c(O[C@@H]4O[C@@H](C)[C@H](O)[C@@H](O)[C@H]4O)cc2c1)C(=O)c1c(O)cccc1C3=O
active: [17] -53%
inactive: [1] 87.9% | [2] 72.4% | [3] 52.2% | [4] 94.3% | [5] 82% | [6] 56.7% | [7] 67.8% | [8] 65.6% | [9] 74% | [10] 90.8% | [11] 90.4% | [12] 76.7% | [13] 54.2% | [14] 11.7% | [15] 47.2% | [16] 60.3% | [18] 82.6% | [19] 68.8%

Nc1nccc2c1ccn2-c1ccc(NC(=O)c2ccc(N3CCOCC3)c(C(F)(F)F)c2)cc1
active: [2] -39.7% | [4] 0.546% | [7] -89.6% | [8] 6.43% | [9] -45.3% | [14] -41.2% | [16] -25.3% | [17] -9.64% | [19] -3.7%
inactive: [1] 14.1% | [3] 25.7% | [5] 12% | [6] 10.4% | [10] 48.9% | [11] 35.3% | [12] 36.7% | [13] 48.8% | [15] 24.3% | [18] 18.5%

O=C(NCCNc1nccc(-c2c(-c3cccc(O)c3)nc3sccn23)n1)Nc1cc(C(F)(F)F)cc(C(F)(F)F)c1
inactive: [1] 79.2% | [2] 63.1% | [3] 66.1% | [4] 90.8% | [5] 77% | [6] 51.2% | [7] 59.7% | [8] 54.4% | [9] 60.6% | [10] 68.8% | [11] 110% | [12] 52.2% | [13] 82.8% | [14] 73.1% | [15] 65.9% | [16] 72.3% | [17] 86% | [18] 39.1% | [19] 60.2%

CN[C@@H](CCCNC(N)=NC/C=C(/C)CCC=C(C)C)C(=O)N(C)[C@@H](CCCNC(N)=NCC=C(C)C)C(=O)N[C@H](C)[C@H](OS(=O)(=O)O)c1ccc(OS(=O)(=O)O)c(COS(=O)(=O)O)c1
inactive: [1] 113% | [2] 86.2% | [3] 98.6% | [4] 101% | [5] 98.4% | [6] 89.5% | [7] 99.6% | [8] 93.8% | [9] 99.7% | [10] 107% | [11] 105% | [12] 113% | [13] 101% | [14] 97.6% | [15] 113% | [16] 106% | [17] 87% | [18] 102% | [19] 96.9%

CCCCOc1nc2ccc(Cl)cc2cc1/C=C/C(=O)/C=C/c1ccc(OC)cc1
inactive: [1] 91.5% | [2] 71.6% | [3] 97.9% | [4] 105% | [5] 80.5% | [6] 88.9% | [7] 93.9% | [8] 78.9% | [9] 71.5% | [10] 107% | [11] 90.5% | [12] 110% | [13] 92.7% | [14] 84.4% | [15] 105% | [16] 99.1% | [17] 101% | [18] 87.2% | [19] 78%

From PubChem BioAssay (NCI)
